# Screens: PubChem, National Center for Advancing Translational Sciences (NCATS)
# TR SRC2 fluor cs = Total Fluorescence Counterscreen for Inhibitors of the Interaction of Thyroid Hormone Receptor and Steroid Receptor Coregulator 2; 0.29% of 280,000 active; TRb/SRC2 Texas Red total fluorescence interference; Potency, µM (highest dose often 106 µM), for inactives: top-dose fluorescence change, negative = quenching; active = well fitted curve in either direction with a large enough effect; inconclusive = small, poorly fitted or top-dose-only effect
#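 Flags fluorescent or light-absorbing compounds by total fluorescence, S + 2P, at 555 nm excitation and 632 nm emission. Mixture: 20 nM Texas Red SRC2 peptide, 0.6 uM human TRb LBD, 1 uM T3, 5% DMSO; compound exposure 5 h at ambient temperature.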
# Tau FP inhib = qHTS for Inhibitors of Tau Fibril Formation, Fluorescence Polarization | 0.39% of 280,000 active | Potency, µM (doses to about 57.7 µM), inactives show top-dose activity, negative = inhibition, hits mostly inhibitors | Microtubule-associated protein tau (Homo sapiens), P10636 | K18 P301L tau heparin fibrillization, Alexa594 FP, 6 h; also: nearly all actives have a fitted effect of over 55% in size
# Target sequence (P10636 561-689 P618L limits assumed): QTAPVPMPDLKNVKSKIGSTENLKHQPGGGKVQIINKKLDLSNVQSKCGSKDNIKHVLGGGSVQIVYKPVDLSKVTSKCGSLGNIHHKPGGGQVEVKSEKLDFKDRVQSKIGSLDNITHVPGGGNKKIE
#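 FP of Alexa 594-tau after heparin (20 uM) induction. Substrate: human K18 P301L, 15 uM unlabeled, 0.24 uM labeled. Buffer 100 mM sodium acetate pH 7. 6 hr, 37 C.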
# Tau fibril ThT = qHTS for Inhibitors of Tau Fibril Formation, Thioflavin T Binding; Microtubule-associated protein tau (Homo sapiens), P10636; recombinant tau K18 P301L, heparin-induced fibrillization, ThT fluorescence; Potency, µM (series often up to 57.4 µM), without a hit: at the top dose activity, negative = inhibition, usual class: inhibitors; 2.1% of 270,000 active; also: nearly all actives have a fitted effect of over 55% in size
#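 Fibril formation assay: tau K18 P301L at 15 uM with trace Alexa 594 label, heparin inducer 20 uM, pH 7 sodium acetate buffer, 37 C for 6 hr; endpoint ThT signal.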
# RGS12 GoLoco inh = qHTS Assay for Inhibitors of RGS12 GoLoco Motif Activity (Red Fluorophore). Guanine nucleotide-binding protein G(i) subunit alpha-1 (Homo sapiens), P63096. Gai1:RGS12 GoLoco peptide FP, rhodamine, 10 min. Potency, µM (series often up to 61.6 µM), inactives show at the top dose activity, negative = inhibition, hits mostly inhibitors. 0.44% of 230,000 active; active = well fitted inhibition curve with a large enough effect, not every such curve was filed as active; inactive = no such curve, though single readings can be large or run the other way; also: nearly all actives have a fitted effect of over 30% in size
# Tau fluor cs = Counterscreen qHTS for Inhibitors of Tau Fibril Formation, Fluorescence Polarization; tau K18 P301L Alexa594 fluorescence, heparin fibrillization; Potency, µM (highest dose often 57.7 µM), for inactives: at the top dose activity change, negative = decrease; 0.93% of 280,000 active; AID 1463, 2008; also: nearly all actives have a fitted effect of over 55% in size
#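 Human tau K18 P301L (15 uM unlabeled, 0.24 uM Alexa 594-labeled) in 100 mM sodium acetate pH 7 with 20 uM heparin, 6 hr at 37 C. ThT 30 uM added, 1 hr ambient; Alexa 594 FP and total fluorescence read at 555/632 nm.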
# TRb-SRC2 inh = qHTS for Inhibitors of the Interaction of Thyroid Hormone Receptor and Steroid Receptor Coregulator 2 | TRbeta-SRC2 peptide binding, fluorescence polarization; receptor liganded with 1 µM T3 | 0.065% of 280,000 active | Potency, µM (titrated, usually from 106 µM), inactives show at the top dose activity change, negative = inhibition, hits mostly inhibitors | Thyroid hormone receptor beta (Homo sapiens), P10828;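 also: plate controls were bound peptide for no effect and peptide without receptor for full effect; nearly all actives have a fitted effect of over 50% in size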
# Target sequence (P10828 whole entry, looked up): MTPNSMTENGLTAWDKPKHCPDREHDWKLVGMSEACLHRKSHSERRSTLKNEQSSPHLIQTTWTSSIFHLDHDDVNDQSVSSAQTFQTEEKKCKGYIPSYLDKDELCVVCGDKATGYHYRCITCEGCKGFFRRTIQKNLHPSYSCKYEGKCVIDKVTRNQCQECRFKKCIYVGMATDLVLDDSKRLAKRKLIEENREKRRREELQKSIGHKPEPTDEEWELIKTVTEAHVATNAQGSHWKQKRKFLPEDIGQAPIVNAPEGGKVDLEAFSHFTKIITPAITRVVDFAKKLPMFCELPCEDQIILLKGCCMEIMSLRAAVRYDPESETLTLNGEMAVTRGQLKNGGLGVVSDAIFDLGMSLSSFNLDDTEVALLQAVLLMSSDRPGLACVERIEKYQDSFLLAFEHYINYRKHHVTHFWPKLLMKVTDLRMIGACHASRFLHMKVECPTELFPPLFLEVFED
#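 Quantitative HTS by FP: 0.6 uM TRb LBD, 20 nM labeled SRC2 20-mer, 1 uM T3, 5% DMSO; 5 hr ambient incubation; % activity per concentration and potencies from concentration series.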
# Starred values were filed as active, the others as inactive; ? = inconclusive; / = no result shown; ! = a repeat was not active; [ ] = remark or other dose. A selection: hits, their analogues and other compounds. The true share with any hit is near 3.2%. Unless noted, calls follow the shape of the dose curve; as a rule, active = well fitted curve in the direction sought with a large enough effect; inconclusive = small, poorly fitted or top-dose-only effect, or another doubt; inactive = no such curve, though single readings can be large; an effect the other way counts as inactive or inconclusive. Unless noted, % is scaled to controls: 0 for no effect and ±100 for the full control effect; potency is read from the fitted curve at half-maximal effect.
SMILES,TR SRC2 fluor cs,Tau FP inhib,Tau fibril ThT,RGS12 GoLoco inh,Tau fluor cs,TRb-SRC2 inh
O=C1OC(Nc2ccc3c(c2)OCO3)c2ccccc21 (stereo unspecified),-2%,?,13µM*,-15%,?,5%
O=[N+]([O-])c1cccc(S(=O)(=O)NCCNS(=O)(=O)c2cccc([N+](=O)[O-])c2)c1,0%,/,/,/,/,6%
O=c1[nH]c2ccc(Br)cc2c(-c2ccccc2)c1CN1CCOCC1,-5%,?,22µM*,5%,-18%,1%
Fc1cccc(Cl)c1CNc1ccc(N2CCCC2)cc1,16%,11µM*,5.6µM*,-14%,?,-19%
COc1ccc(NC(=O)Nc2cccc([N+](=O)[O-])c2)cc1Cl,-8%,?,16µM*,-2%,14µM*[quencher],21%
CCOC(=O)CCN1C(=O)[C@H]2[C@H]3[C@H](O)[C@H](O)C/C(=N/OC/C=C(\C)CCC=C(C)C)[C@H]3CC[C@@H]2C1=O,1%[11.2 µM],1%[11.6 µM],-8%[11.5 µM],/,-9%[11.6 µM],1%[11.2 µM]
O=C1C(SCCO)=C(SCCO)C(=O)c2ccccc21,14µM*![quencher],2.5µM*,14µM*,3.5µM*!,2µM*[quencher],?
CC(=O)/C(=C/c1ccc(N(C)C)cc1)C(=O)c1ccccc1,-4%,6%,18µM*,28%,?,-4%
O=C(NC1CCCC1)c1ccc2nc(-c3ccco3)c(-c3ccco3)nc2c1,-6%,2%,-2%,/,-2%,1%
COc1ccc(N/C=C/C(=O)c2sc(-c3ccccc3)nc2C)cc1,-5%,8%,2.5µM*,6%,?,-5%
COc1ccc2[nH]cc(CCNC(=O)Nc3cccc(F)c3)c2c1,-4%,?,?,/,25µM*[quencher],3%
O=C1[C@H]2[C@H]3[C@H](O)[C@H](O)C/C(=N/OC[C@@H](O)COCc4ccco4)[C@@H]3CC[C@@H]2C(=O)N1C[C@@H]1CCCO1,1%[11.2 µM],0%[11.6 µM],-19%[11.5 µM],/,-15%[11.6 µM],-6%[11.2 µM]
CC(=O)Nc1ccc(Nc2nc(C)c([N+](=O)[O-])c(N(C)c3ccccc3)n2)cc1,-5%,?,16µM*,3%,18µM*[quencher],8%
O=C(Nc1ccc(Cl)c(Cl)c1)Nc1ccccc1O,-2%,-5%,?,14%,13µM*[quencher],-2%
O=C(Nc1ccc(Nc2ccccc2)cc1)C(Cl)Cl,-1%[53 µM],?,?,18%,?,1%[53 µM]
C=CCN1c2ccccc2[C@]23C[C@@H](C(=O)OC)N(S(=O)(=O)CCCC)C2=NC(C(=O)OC)=C(C(=O)OC)[C@H]13,0%[11.2 µM],5%[11.6 µM],-4%[11.5 µM],0%[14.2 µM],-11%[11.6 µM],2%[11.2 µM]
COC(=O)c1c(-c2cccs2)csc1NC(=O)COc1c(C)ccc(C)c1C,-4%,?,20µM*,/,-19%,-2%
Cc1cc(-c2ccccc2)nc(-c2ccccc2)c1C,-6%,12%,3.2µM*,15%,-25%,0%
CCCCCCCCCCCCCCCCOCC(CO)OC(C)=O (stereo unspecified),0%,-1%,-11%,-4%,2%,-8%
COc1ccccc1Nc1nc(-c2c(C)nc3ncccn23)cs1,-2%,0%,?,10%,?,-1%
Nc1n[nH]c(C2CC2)c1N=Nc1ccc(Cl)c(Cl)c1,-6%,?,13µM*,0%,13µM*[quencher],-2%
Cc1ccc(N=Nc2ccc(N)cc2C)c(S(N)(=O)=O)c1,-4%,15%,14µM*,3%[14.2 µM],?,-7%
N#C/C(=C\c1ccc(O)c(O)c1)C(=O)OCCc1cccs1,-4%,13%,14µM*,0%,18µM*[quencher],7%
COc1ccccc1N1CCN(C(=O)c2ccc3nc(-c4ccco4)c(-c4ccco4)nc3c2)CC1,-3%,9%,?,6%,-15%,5%
C1CCC(NC(=NC2C3CC4CC(C3)CC2C4)N2CCOCC2)CC1 (stereo unspecified),0%,-3%,1%,1%,-1%,-6%
SMILES,TR SRC2 fluor cs,Tau FP inhib,Tau fibril ThT,RGS12 GoLoco inh,Tau fluor cs,TRb-SRC2 inh
CCOC(=O)c1ccc(NC(=O)Cn2nc(SC)c(S(=O)(=O)c3ccc(Cl)cc3)c2N)cc1,5%,13µM*,-7%,/,?,-5%
Oc1ccccc1-n1nc2ccc3nonc3c2n1,0%,-7%,-7%,-5%,-16%,4%
CCSC1=NC2(CCCCC2)Nc2sc3c(c21)CCCC3,-5%,?,28µM*,-10%,?,3%
CCOc1ccc2c(c1)c(N=Nc1cccc(C(=O)O)c1)c(O)n2C,-1%,5%,7%,13%,3%,6%
CCc1nn(CC(=O)Nc2ccc(C)cc2C)c(=O)c2cc3sccc3n12,1%,-11%,17%,/,4%,-3%
CCOC(=O)N1CCc2c(sc(NCc3cc(OC)ccc3OC)c2C(=O)Nc2cc(OC)ccc2OC)C1,398µM*[quencher],2%,?,/,?,-21%
CCSCCOC(=O)C1=C(C)NC(=O)NC1c1ccccc1 (stereo unspecified),-2%,-9%,-13%,1%,-18%,-3%
CCN1/C(=C/c2ccc3cc(C)cc(C)c3[n+]2CC)Sc2cc(C)ccc21,-1%,?,4.5µM*,129%,?,5%
CC(=O)OC[C@H]1O[C@@H](O/N=C(\C)CCN2CCCCc3nc(C)c(C)cc32)[C@H](OC(C)=O)[C@@H](OC(C)=O)[C@H]1OC(C)=O,1%[11.2 µM],-4%[11.6 µM],1%[11.5 µM],/,-1%[11.6 µM],-6%[11.2 µM]
C=CC[C@@H]1C=C[C@@H](O/N=C\C[C@@H]2C=C[C@H](OC(C)=O)[C@H](COC(C)=O)O2)[C@@H](CO)O1,-1%[11.2 µM],5%[11.6 µM],-2%[11.5 µM],/,0%[11.6 µM],4%[11.2 µM]
O=C(O)c1cccc(Cn2c(Cl)c(/C=N/NC(=O)c3ccccc3)sc2=O)c1,0%,-6%,-10%,16%,0%,-5%
O=C1CCC=C1C(O)c1ccc(Cl)cc1 (stereo unspecified),-1%,3%,5%,-3%,2%,6%
COC(=O)/C=C1\OC(c2ccccc2)=CC1=O,1%,-10%,25µM*,7%,-1%,2%
COc1ncc2nc(-c3ccc(F)cc3)c(=O)n(-c3ccccc3)c2n1,/,/,/,-6%,/,/
